This is an account of results in PubChem BioAssay.

Assay [1] deals with PRMT1 (protein arginine N-methyltransferase 1). As to the kind of experiment: PRMT1 binders on small-molecule microarrays, primary screen, biochemical, small-molecule microarray, 635 nm fluorescence (AID 1088).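 Also: binding of Prmt1 protein to compounds spotted on small-molecule microarray slides.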 As to conditions: small-molecule microarray binding, higher = more signal.
Assay [2] is described as follows: yeast growth modulation, basal conditions, primary screen, YJM789 clinical isolate, OD600, 24 h (AID 1089).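 Also: growth of clinical yeast isolate S. cerevisiae YJM 789 seeded 1000 cells per well; test concentration not given here.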 As to conditions: S. cerevisiae YJM789 growth, higher = more signal, called active from +8 up or from −8 down.
Assay [3] can be described thus: fission yeast growth modulation, primary screen, strain 972, OD600, 24 h, no modulator (AID 1090).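 Also: basal condition with compound alone and no growth modifier present; test concentration not given here.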 The conditions noted are these: S. pombe 972 growth, higher = more signal, called active from +8 up or from −8 down.
Assay [4] is described as follows: S. cerevisiae growth modulation with rapamycin, primary screen, strain BY4716, OD600, 96 h (AID 1091). Also: test concentration not given here. The conditions noted are these: higher = more signal, called active from +8 up or from −8 down.
The target in assay [5] is Torsin-1A-interacting protein 2 (Homo sapiens) (UniProt Q8NFQ8). Put plainly: LULL1 binders on small-molecule microarray, primary screen, cell lysate, human LULL1 lysate, 635/667 nm fluorescence (AID 1092).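 Also: probe is lysate of COS7 cells overexpressing human LULL1; score merges per-feature 667 nm fluorescence with signal-to-noise.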 The conditions noted are these: hLULL1 lysate binding, 635 nm fluorescence, higher = more signal.
Torsin-1A-interacting protein 2 (Homo sapiens), sequence (Q8NFQ8 whole entry, looked up): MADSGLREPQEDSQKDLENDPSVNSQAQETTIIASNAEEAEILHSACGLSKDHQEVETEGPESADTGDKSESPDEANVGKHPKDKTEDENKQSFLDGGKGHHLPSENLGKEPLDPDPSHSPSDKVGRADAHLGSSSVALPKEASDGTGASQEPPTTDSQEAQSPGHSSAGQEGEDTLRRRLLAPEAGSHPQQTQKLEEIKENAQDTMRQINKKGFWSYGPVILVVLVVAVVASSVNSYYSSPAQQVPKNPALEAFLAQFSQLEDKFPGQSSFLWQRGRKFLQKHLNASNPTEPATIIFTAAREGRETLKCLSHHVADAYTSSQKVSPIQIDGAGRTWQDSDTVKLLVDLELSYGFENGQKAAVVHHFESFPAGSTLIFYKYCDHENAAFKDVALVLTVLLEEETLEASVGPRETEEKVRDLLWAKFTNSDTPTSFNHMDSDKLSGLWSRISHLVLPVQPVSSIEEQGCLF
The nature of assay [6]: E. coli growth modulation, two-sided OD650, primary screen, E. coli filamentation project, strain DRC41, 24 h (AID 1093).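 Also: MC1000 strain lacking acrAB efflux and sulA so SOS filamentation is blocked; test concentration not given here.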 The conditions noted are these: OD650, 24 h, higher = more signal, called active from +8 up or from −8 down.
Assay [7] in a line: small-molecule microarray binders of probe aLefty2, primary screen, biochemical, biotinylated probe, 635/667 nm fluorescence (AID 1094).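 Also: score merges spot fluorescence near 667 nm with spot signal-to-noise ratio.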 As to conditions: higher = more signal.
For assay [8], the system named is Noggin (protein binding on small-molecule microarray). As to the kind of experiment: Noggin binders on small-molecule microarray, primary screen, biochemical, 635/667 nm fluorescence (AID 1095).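 Also: score merges 667 nm feature fluorescence with signal to noise over triplicate slides.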 As to conditions: 635 nm fluorescence, higher = more signal.
In assay [9] the target is Neurogenic locus notch homolog protein 3 (Homo sapiens) (UniProt Q9UM47). Put plainly: NOTCH3 binders on small-molecule microarray, primary screen, biochemical, 635/667 nm fluorescence (AID 1096). The conditions noted are these: NOTCH3 binding, 635 nm fluorescence, higher = more signal.
Neurogenic locus notch homolog protein 3 (Homo sapiens), sequence (Q9UM47 whole entry, looked up): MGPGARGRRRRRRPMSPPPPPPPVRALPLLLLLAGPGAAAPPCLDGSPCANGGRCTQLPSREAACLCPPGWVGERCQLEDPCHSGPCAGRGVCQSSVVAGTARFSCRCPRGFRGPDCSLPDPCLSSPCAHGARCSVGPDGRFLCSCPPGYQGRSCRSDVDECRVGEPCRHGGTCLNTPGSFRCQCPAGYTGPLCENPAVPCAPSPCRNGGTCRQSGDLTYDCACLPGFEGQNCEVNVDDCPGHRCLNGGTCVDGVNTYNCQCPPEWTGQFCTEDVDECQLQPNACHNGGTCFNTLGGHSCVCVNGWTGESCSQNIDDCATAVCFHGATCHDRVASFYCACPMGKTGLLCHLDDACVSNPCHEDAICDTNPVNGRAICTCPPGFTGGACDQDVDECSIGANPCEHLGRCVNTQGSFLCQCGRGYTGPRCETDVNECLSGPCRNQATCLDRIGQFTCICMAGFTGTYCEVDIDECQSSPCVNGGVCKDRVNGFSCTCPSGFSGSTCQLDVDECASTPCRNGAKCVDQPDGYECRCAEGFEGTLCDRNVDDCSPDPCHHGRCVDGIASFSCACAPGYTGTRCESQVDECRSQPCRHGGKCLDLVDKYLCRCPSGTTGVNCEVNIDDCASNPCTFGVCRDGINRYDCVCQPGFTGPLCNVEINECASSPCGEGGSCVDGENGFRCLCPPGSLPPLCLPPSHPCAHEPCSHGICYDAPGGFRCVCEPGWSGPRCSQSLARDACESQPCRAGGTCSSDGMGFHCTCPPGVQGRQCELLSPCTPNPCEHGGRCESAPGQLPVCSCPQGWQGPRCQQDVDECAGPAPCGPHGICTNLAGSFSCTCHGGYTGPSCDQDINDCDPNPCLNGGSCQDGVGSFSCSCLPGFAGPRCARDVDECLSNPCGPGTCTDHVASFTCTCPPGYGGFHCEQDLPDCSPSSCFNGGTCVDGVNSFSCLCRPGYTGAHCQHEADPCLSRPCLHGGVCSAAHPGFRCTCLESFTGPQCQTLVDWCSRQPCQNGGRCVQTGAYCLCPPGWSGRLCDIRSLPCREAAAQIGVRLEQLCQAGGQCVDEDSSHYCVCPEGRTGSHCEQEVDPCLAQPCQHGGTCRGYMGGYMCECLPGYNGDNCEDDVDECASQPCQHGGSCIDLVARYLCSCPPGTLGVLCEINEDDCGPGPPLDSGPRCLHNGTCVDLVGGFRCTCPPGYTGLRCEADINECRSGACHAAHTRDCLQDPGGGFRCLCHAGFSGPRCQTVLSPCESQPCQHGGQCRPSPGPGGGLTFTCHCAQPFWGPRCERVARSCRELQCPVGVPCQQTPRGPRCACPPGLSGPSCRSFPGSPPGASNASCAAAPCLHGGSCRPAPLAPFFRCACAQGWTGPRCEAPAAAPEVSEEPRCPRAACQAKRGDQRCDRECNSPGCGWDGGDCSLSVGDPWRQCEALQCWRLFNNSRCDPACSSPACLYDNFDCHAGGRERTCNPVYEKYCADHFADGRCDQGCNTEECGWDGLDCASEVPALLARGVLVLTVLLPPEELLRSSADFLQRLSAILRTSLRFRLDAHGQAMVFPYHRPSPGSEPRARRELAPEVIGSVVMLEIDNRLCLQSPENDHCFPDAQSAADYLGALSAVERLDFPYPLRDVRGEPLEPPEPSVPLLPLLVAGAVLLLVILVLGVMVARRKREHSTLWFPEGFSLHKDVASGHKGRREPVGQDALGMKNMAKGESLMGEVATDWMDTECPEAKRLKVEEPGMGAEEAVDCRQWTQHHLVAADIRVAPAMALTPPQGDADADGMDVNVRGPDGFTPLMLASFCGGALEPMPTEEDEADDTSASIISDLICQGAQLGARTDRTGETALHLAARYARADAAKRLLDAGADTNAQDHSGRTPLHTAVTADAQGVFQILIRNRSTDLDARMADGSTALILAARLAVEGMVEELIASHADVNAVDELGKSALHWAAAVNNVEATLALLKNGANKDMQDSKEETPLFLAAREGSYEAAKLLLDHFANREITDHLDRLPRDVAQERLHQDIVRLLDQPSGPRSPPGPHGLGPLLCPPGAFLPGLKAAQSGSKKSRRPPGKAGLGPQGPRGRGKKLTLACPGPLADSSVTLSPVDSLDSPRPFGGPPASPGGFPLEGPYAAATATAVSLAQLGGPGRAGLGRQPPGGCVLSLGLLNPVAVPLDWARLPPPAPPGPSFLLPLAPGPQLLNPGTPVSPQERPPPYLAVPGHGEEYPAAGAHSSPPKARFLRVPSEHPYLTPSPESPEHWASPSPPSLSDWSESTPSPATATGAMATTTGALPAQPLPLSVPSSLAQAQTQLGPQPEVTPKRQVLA
Assay [10] in a line: small-molecule microarray binders of probe aEGFR, primary screen, biochemical, biotinylated probe, 635/667 nm fluorescence (AID 1097).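 Also: probe is a biotinylated anti-EGFR antibody binding compounds printed on slides; score combines fluorescence near 667 nm and signal to noise of each spot.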 As to conditions: higher = more signal.

Active and inactive are the calls of the source.

Regarding `C=CC[C@]12N=C(c3ccc(OCCCO)cc3)O[C@H]1c1ccccc1N(CCS(=O)(=O)c1ccccc1)C2=O`, the composite z-score in assay [1] was 1.49; in assay [5], 2.14; in assay [7], 0.0561; in [8], 0.698; in [9], 1.07; in assay [10] it was -0.0828. The z-score in assay [2] was -1.07 (inactive); in assay [3] it was -1.51 (inactive); in assay [4], 0.811 (inactive); in assay [6], 1.02 (inactive).

In the case of `COCCCNC(=O)[C@@H]1c2ccccc2C(=O)N(Cc2ccccc2OC)[C@H]1c1ccc(CO)cc1`, the composite z-score in assay [1] was -0.244; in assay [5], 2.56; in [7], -0.157; in assay [8], 1.68; in assay [9], 0.876; in assay [10], -0.115. The z-score in assay [2] is 0.118 (inactive); in assay [3] it was -0.757 (inactive); in assay [4], -0.921 (inactive); in assay [6] it was -0.0935 (inactive).

In the case of `CC(C)(C)OC(=O)CC[C@]1(C(=O)NCCN2CCOCC2)COC(c2ccc(OCCCO)cc2)=N1`, the composite z-score is 1.47 in [1]; 3.4 in [5]; -0.0984 in [7]; 1.05 in [8]; 1.03 in assay [9]; -0.0656 in [10]. Besides, the z-score was 0.57 (inactive) in assay [2], 0.41 (inactive) in assay [3], -0.342 (inactive) in [4] and 0.99 (inactive) in assay [6].

As for `C=CC[C@]1(C(N)=O)N=C(c2ccc(OCCCO)cc2)O[C@H]1c1ccccc1`, the composite z-score in assay [1] is 0.243; in [5] it was 2.17; in assay [7], 0.0493; in [8], 0.201; in assay [9] it was -0.674; in assay [10], -0.165. Moreover, the z-score in assay [2] is -0.52 (inactive); in [3], -0.0257 (inactive); in assay [4] it was -0.953 (inactive); in assay [6] it was 0.0588 (inactive).

Consider `O=C(CS)NCCCCCNC(=O)[C@H]1C[C@H]2C(=O)NCC(=O)N2[C@H]1c1ccc(O)cc1`, for which the composite z-score was -0.313 in assay [1]; -1.29 in assay [5]; -0.179 in assay [7]; -0.177 in assay [8]; -0.905 in [9]; -0.132 in assay [10]. Also, the z-score in assay [2] is -2.76 (inactive); in assay [3], 1.02 (inactive); in assay [4] it was -1.11 (inactive); in assay [6], 0.77 (inactive).

As for `CCOC(=O)C1=C[C@@H](C(C)C)N(S(=O)(=O)c2ccc(C)cc2)[C@H]1c1ccccc1F`, the composite z-score in [1] is 1.58; in assay [5] it was 2.8; in assay [7] it was 0.142; in [8], 0.351; in assay [9], 1.06; in [10] it was 0.0353. In addition, the z-score is -0.413 (inactive) in assay [2], 1.51 (inactive) in assay [3], 7.3 (inactive) in [4] and -0.816 (inactive) in assay [6].

Take `O=C1NC(=O)C2C1C=CC(C(O)c1ccc(-c3ccccc3)s1)N2Nc1ccc(Cl)cc1Cl` (stereo not given): the composite z-score was 0.193 in assay [1]; 3.07 in assay [5]; 0.214 in [7]; 0.23 in assay [8]; 0.983 in [9]; -0.106 in assay [10]. Further, the z-score in [2] is -0.863 (inactive); in [3], -1.76 (inactive); in assay [4], 1.58 (inactive); in assay [6] it was -1.25 (inactive).

In the case of `CC(C)OC(=O)C=C1C[C@@H](c2cccc(Cl)c2)O[C@@H](c2cccc(Cl)c2)O1`, the composite z-score in assay [1] is -0.341; in [5], 1.99; in [7], -0.0009; in assay [8], -0.225; in assay [9] it was -0.735; in [10] it was -0.13. The z-score is -0.338 (inactive) in assay [2], -5.58 (inactive) in [3], -0.764 (inactive) in assay [4] and -0.391 (inactive) in assay [6].

As to `CCOC(=O)C1=CC[C@H]2C(=O)N(c3ccccc3)C(=O)[C@@H]12`, the composite z-score in [1] is 1.48; in [5], 3.4; in [7], 0.157; in assay [8], 0.436; in assay [9] it was 1.07; in assay [10], 0.08. In addition, the z-score in [2] was 0.296 (inactive); in assay [3], -0.0087 (inactive); in assay [4] it was -0.487 (inactive); in assay [6] it was -0.981 (inactive).

For `COC(=O)[C@]1(Cc2ccccc2)N=C(c2ccc(OCCCO)cc2)O[C@@H]1c1ccccc1N=[N+]=[N-]`, the composite z-score is 1.52 in [1]; 1.82 in assay [5]; -0.0389 in [7]; 1.15 in [8]; 0.58 in assay [9]; -0.0987 in [10]. Further, the z-score in assay [2] was -0.701 (inactive); in assay [3] it was -1.01 (inactive); in assay [4], 24.6 (active); in assay [6] it was -0.604 (inactive).

On to `CC(C)[Si](C#C[Si](C(C)C)(C(C)C)C(C)C)(O[C@H](C)c1cn(Cc2ccccc2)nn1)C(C)C`, for which the composite z-score in [1] is 1.04; in assay [5], 1.92; in [7] it was -0.0936; in [8] it was 0.369; in assay [9] it was 0.928; in [10], 0.0026. Further, the z-score in assay [2] is 0.319 (inactive); in assay [3], 0.497 (inactive); in [4], -0.109 (inactive); in assay [6], 1.32 (inactive).

Consider `C=CCNC(=O)[C@@H]1[C@H]2C(=O)O[C@H](c3ccccc3)[C@H](c3ccccc3)N2[C@H](c2ccc(OCCO)cc2)[C@@]12C(=O)N(C(=O)OCCOC)c1ccc(C#CCNC(N)=O)cc12`, for which the composite z-score is 1.4 in assay [1]; 1.61 in assay [5]; 0.0565 in [7]; 0.954 in [8]; 1.13 in assay [9]; -0.0069 in [10]. Also, the z-score in [2] was 2.15 (inactive); in assay [3], -0.221 (inactive); in assay [4] it was 3.97 (inactive); in assay [6], 1.98 (inactive).

For the compound `CCOC(=O)C1=CCC(c2ccc(F)cc2)N(S(=O)(=O)c2ccc(C)cc2)C1` (stereo not given), the composite z-score in [1] is 0.249; in assay [5], 0.799; in assay [7] it was -0.0396; in [8] it was -0.0456; in assay [9], 0.284; in assay [10], -0.0839. For the same compound, the z-score in assay [2] is 0.265 (inactive); in assay [3], 0.639 (inactive); in assay [4], 1.68 (inactive); in [6], -0.704 (inactive).

Consider `CCCNC(=O)[C@@H]1c2ccccc2C(=O)N(Cc2ccccc2OC)[C@H]1c1ccc(CO)cc1`, for which the composite z-score is 0.286 in [1]; 3.06 in assay [5]; -0.139 in assay [7]; 0.986 in assay [8]; 1.11 in [9]; -0.142 in [10]. The z-score in [2] is 0.105 (inactive); in assay [3], -0.19 (inactive); in [4], 0.353 (inactive); in assay [6] it was 0.387 (inactive).

Regarding `COCCOC(=O)N1C(=O)[C@@]2(c3cc(C#CC4=CCCCC4)ccc31)[C@H](c1ccc(OCCO)cc1)N1[C@H](c3ccccc3)[C@H](c3ccccc3)OC(=O)[C@H]1[C@@H]2C(=O)N1CCc2cc(OC)c(OC)cc2C1`, the composite z-score in [1] worked out at 1.55; in [5], 1.94; in assay [7], 0.034; in assay [8] it was 0.921; in [9] it was 1.06; in assay [10] it was 0.119. Also, the z-score in [2] is 2.47 (inactive); in assay [3] it was 0.535 (inactive); in assay [4], 4.01 (inactive); in assay [6] it was 1.96 (inactive).
